Assay results: the supplement of paper PMC10849652
About 7,900 targets were measured; listed, in parts, are those with a hit and a random draw of the rest. About 0.6% of all pairs of compound and target were hits. A number with no mark means an inactive call.

Assays:
Experiment in all cases: log2 fold change, soluble protein after heating vs DMSO (PISA); higher = thermal stabilisation; K562 cells, 10 uM, 30 min; active = over 0.2 and 3.5 SD of the protein, either way, in both replicates (recomputed)
[1] = compound: CC[C@@H]1C(=O)N(C)c2cnc(Nc3ccc(C(=O)NC4CCN(C)CC4)cc3OC)nc2N1C1CCCC1
Procedure, shortened: (§1)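 Soluble protein was defined as the supernatant after 21,000xg for 90 min. It came from K562 cells at 2×10^6 cells/mL given 10 μM compound for 30 min, heated in aliquots for 3 min across 48°C-58°C, pooled, and extracted in PBS with 0.5% NP-40 at 4°C, and was quantified by TMTpro 16plex LC-MS/MS with equalised channel sums. Thermal stability against control samples, from duplicates, is reported as log2 fold change.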

[2] = compound: CC[C@@H]1C(=O)N(C)c2cnc(Nc3ccc(C(=O)N[C@H]4CC[C@H](N5CCN(CC6CC6)CC5)CC4)cc3OC)nc2N1C(C)C [volasertib]
Procedure, shortened: as §1

[3] = compound: CC[C@H](C)N1C=C(C2=C(C=C(C=C21)C3=CN=C(C=C3)N4CCNCC4)C(=O)NCC5=C(C=C(NC5=O)C)C)C
Procedure, shortened: as §1

[4] = compound: CCn1c(C(=O)N(C2CC2)C2CC2)cc2c3c(ncn3C)c(Nc3cc(C)n(C)n3)nc21
Procedure, shortened: as §1

[5] = compound: CCn1cc(-c2ccnc3[nH]c(-c4cccc(CN(C)C)c4)cc23)c(-c2ccc(NC(=O)N(C)C)cc2)n1
Procedure, shortened: as §1

[6] = compound: CN(C)CC(=O)Nc1ccc2[nH]c(=O)c3ccccc3c2c1
Procedure, shortened: as §1

[7] = compound: CN(CCOC1=CC=C(C=C1)C[C@H]2C(=O)NC(=O)S2)C3=CC=CC=N3 (racemic) [rosiglitazone]
Procedure, shortened: as §1

[8] = compound: CN1C2=C(C3=C1C(=O)N(N=C3)CC4=CC(=CC=C4)N)SC(=C2)S(=O)C
Procedure, shortened: as §1

[9] = compound: CN1CCC(CNc2ccc3ncc(-c4cccc(OC(F)(F)F)c4)n3n2)CC1
Procedure, shortened: as §1

[10] = compound: CN1CCN(CCOc2cc(OC3CCOCC3)c3c(Nc4c(Cl)ccc5c4OCO5)ncnc3c2)CC1 [saracatinib]
Procedure, shortened: as §1

[11] = compound: CN1CCN(c2nc(C3=C(c4c[nH]c5ccccc45)C(=O)NC3=O)c3ccccc3n2)CC1 [sotrastaurin]
Procedure, shortened: as §1

[12] = compound: CN1CC[C@H](c2c(O)cc(O)c3c(=O)cc(-c4ccccc4Cl)oc23)[C@H](O)C1 [alvocidib]
Procedure, shortened: as §1

[13] = compound: CN1CCc2c(c3ccccc3n2Cc2ccc(C(=O)NO)cc2)C1 [Tubastatin A]
Procedure, shortened: as §1

[14] = compound: CNC(=O)C1=CC=CC=C1NC2=NC(=NC=C2Cl)NC3=C(C=C(C=C3)N4CCOCC4)OC
Procedure, shortened: as §1

[15] = compound: CNC(=O)c1ccc(Nc2ncc(C(F)(F)F)c(NCc3nccnc3N(C)S(C)(=O)=O)n2)cc1 [defactinib]
Procedure, shortened: as §1

[16] = compound: CNCc1ccc(-c2[nH]c3cc(F)cc4c3c2CCNC4=O)cc1 [rucaparib]
Procedure, shortened: as §1

[17] = compound: CNc1nc(-c2ccc3c(N)n[nH]c3c2)cc(N2C[C@@H](C(=O)NC3CCCCC3)CC[C@H]2C)n1
Procedure, shortened: as §1

[18] = compound: COC(=O)N[C@@H](C)CNc1nccc(-c2cn(C(C)C)nc2-c2cc(Cl)cc(NS(C)(=O)=O)c2F)n1 [encorafenib]
Procedure, shortened: as §1

[19] = compound: COC(=O)[C@H](CCSC)NC(=O)C1=C(C=C(C=C1)NC[C@H](CS)N)C2=CC=CC=C2
Procedure, shortened: as §1

[20] = compound: CC[C@H](C)[C@@H](C(=O)N[C@@H]([C@@H](C)O)C(=O)N[C@@H](CC(C)C)C(=O)[C@]1(CO1)C)NC(=O)[C@H]([C@@H](C)CC)N(C)C(=O)C [epoxomicin]
Procedure, shortened: as §1

Target: UBIAD1 (UniProt Q9Y5Z9)
Sequence of UniProt Q9Y5Z9 (Q9Y5Z9 whole entry, looked up): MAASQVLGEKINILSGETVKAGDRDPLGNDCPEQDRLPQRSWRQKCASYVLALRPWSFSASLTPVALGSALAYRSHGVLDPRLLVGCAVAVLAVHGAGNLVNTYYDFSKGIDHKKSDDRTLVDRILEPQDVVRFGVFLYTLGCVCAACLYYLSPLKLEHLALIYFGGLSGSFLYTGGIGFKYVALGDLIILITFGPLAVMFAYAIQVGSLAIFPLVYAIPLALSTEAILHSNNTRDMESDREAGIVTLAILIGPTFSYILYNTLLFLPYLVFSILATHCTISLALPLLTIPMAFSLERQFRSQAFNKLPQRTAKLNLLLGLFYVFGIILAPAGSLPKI
- log2 fold change [1]: -0.008
- log2 fold change [2]: -0.065
- log2 fold change [3]: -0.014
- log2 fold change [4]: -0.009
- log2 fold change [5]: 0.027
- log2 fold change [6]: -0.011
- log2 fold change [7]: 0.044
- log2 fold change [8]: -0.094
- log2 fold change [9]: -0.041
- log2 fold change [10]: 0.003
- log2 fold change [11]: 0.208
- log2 fold change [12]: 0.021
- log2 fold change [13]: -0.078
- log2 fold change [14]: 0.054
- log2 fold change [15]: 0.002
- log2 fold change [16]: 0.473 (active)
- log2 fold change [17]: -0.053
- log2 fold change [18]: -0.035
- log2 fold change [19]: -0.039

Target: TMEM9B (UniProt Q9NQ34)
Sequence of UniProt Q9NQ34 (Q9NQ34 whole entry, looked up): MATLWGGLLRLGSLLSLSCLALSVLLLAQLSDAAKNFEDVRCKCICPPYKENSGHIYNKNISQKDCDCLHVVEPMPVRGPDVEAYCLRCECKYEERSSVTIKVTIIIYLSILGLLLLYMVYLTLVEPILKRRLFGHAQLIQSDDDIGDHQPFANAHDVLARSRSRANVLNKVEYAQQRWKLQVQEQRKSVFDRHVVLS
- log2 fold change [1]: 0.035
- log2 fold change [2]: -0.192
- log2 fold change [3]: -0.011
- log2 fold change [20]: 0.109
- log2 fold change [4]: 0.035
- log2 fold change [5]: 0.049
- log2 fold change [6]: -0.023
- log2 fold change [7]: 0.037
- log2 fold change [9]: -0.054
- log2 fold change [11]: 0.019
- log2 fold change [12]: 0.075
- log2 fold change [13]: -0.033
- log2 fold change [14]: -0.029
- log2 fold change [15]: -0.029
- log2 fold change [16]: -0.02
- log2 fold change [18]: 0.063
- log2 fold change [19]: -0.001

Target: TTI2 (UniProt Q6NXR4)
Sequence of UniProt Q6NXR4 (Q6NXR4 whole entry, looked up): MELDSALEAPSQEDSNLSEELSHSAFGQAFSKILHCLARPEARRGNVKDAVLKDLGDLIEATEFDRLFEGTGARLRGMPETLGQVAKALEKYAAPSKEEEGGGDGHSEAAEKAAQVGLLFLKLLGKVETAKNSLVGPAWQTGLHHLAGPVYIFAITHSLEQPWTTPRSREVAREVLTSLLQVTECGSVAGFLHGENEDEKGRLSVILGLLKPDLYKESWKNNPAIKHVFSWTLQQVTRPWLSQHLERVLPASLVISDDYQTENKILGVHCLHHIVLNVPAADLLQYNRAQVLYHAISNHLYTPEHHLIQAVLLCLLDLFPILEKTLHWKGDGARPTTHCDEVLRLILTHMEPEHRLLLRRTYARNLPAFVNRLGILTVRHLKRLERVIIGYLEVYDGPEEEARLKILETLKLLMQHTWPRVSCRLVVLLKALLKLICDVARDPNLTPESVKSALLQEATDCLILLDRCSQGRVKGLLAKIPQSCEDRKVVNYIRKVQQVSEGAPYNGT
- log2 fold change [1]: -0.173
- log2 fold change [2]: -0.414 (active)
- log2 fold change [3]: 0.021
- log2 fold change [20]: 0.085
- log2 fold change [4]: -0.016
- log2 fold change [6]: 0.09
- log2 fold change [7]: -0.01
- log2 fold change [8]: 0.03
- log2 fold change [10]: -0.028
- log2 fold change [11]: -0.187
- log2 fold change [12]: 0.027
- log2 fold change [13]: -0.02
- log2 fold change [14]: 0.051
- log2 fold change [15]: -0.073
- log2 fold change [16]: 0.119
- log2 fold change [17]: -0.036
- log2 fold change [18]: 0.037
- log2 fold change [19]: -0.038

Target: WDR46, A0A0G2JJL1
- log2 fold change [1]: 0.388
- log2 fold change [2]: 0.37
- log2 fold change [3]: -0.068
- log2 fold change [20]: -0.451
- log2 fold change [4]: -0.108
- log2 fold change [6]: -0.183
- log2 fold change [7]: -0.177
- log2 fold change [8]: 0.215
- log2 fold change [10]: 0.065
- log2 fold change [11]: 0.052
- log2 fold change [13]: -0.095
- log2 fold change [14]: 0.007
- log2 fold change [15]: 0.408
- log2 fold change [16]: 0.293
- log2 fold change [17]: 0.119
- log2 fold change [18]: 0.044
- log2 fold change [19]: -0.138

Target: XRCC5 (UniProt P13010)
Sequence of UniProt P13010 (P13010 whole entry, looked up): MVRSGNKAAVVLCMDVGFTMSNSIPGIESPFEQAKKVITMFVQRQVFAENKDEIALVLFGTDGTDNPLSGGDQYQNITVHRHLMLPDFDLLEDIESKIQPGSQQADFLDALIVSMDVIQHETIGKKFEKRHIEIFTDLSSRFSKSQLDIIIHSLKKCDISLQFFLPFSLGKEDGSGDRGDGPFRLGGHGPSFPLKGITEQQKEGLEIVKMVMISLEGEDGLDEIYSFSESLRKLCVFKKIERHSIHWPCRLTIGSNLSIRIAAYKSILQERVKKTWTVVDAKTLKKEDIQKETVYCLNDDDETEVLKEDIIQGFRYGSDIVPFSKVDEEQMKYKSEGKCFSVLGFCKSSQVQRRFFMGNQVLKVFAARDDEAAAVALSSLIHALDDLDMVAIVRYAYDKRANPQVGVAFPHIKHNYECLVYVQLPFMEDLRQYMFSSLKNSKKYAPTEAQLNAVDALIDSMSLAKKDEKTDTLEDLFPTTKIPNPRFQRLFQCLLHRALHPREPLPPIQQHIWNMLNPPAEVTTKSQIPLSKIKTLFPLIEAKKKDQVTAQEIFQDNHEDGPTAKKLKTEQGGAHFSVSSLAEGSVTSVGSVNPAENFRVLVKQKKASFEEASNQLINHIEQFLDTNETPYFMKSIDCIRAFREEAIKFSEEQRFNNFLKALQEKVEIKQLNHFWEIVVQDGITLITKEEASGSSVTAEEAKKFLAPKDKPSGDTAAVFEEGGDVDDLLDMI
- log2 fold change [1]: -0.172
- log2 fold change [2]: -0.482
- log2 fold change [3]: 0.207
- log2 fold change [20]: 0.069
- log2 fold change [4]: -0.103
- log2 fold change [5]: 0.009
- log2 fold change [6]: 0.169
- log2 fold change [7]: 0.114
- log2 fold change [8]: 0.124
- log2 fold change [9]: -0.087
- log2 fold change [10]: -0.057
- log2 fold change [11]: -0.332
- log2 fold change [12]: -0.214
- log2 fold change [13]: 0.173
- log2 fold change [14]: -0.032
- log2 fold change [15]: -0.37
- log2 fold change [16]: 0.07
- log2 fold change [17]: 0.048
- log2 fold change [18]: 0.21
- log2 fold change [19]: -0.067

Target: TMEM8A (UniProt Q9HCN3)
Sequence of UniProt Q9HCN3 (Q9HCN3 whole entry, looked up): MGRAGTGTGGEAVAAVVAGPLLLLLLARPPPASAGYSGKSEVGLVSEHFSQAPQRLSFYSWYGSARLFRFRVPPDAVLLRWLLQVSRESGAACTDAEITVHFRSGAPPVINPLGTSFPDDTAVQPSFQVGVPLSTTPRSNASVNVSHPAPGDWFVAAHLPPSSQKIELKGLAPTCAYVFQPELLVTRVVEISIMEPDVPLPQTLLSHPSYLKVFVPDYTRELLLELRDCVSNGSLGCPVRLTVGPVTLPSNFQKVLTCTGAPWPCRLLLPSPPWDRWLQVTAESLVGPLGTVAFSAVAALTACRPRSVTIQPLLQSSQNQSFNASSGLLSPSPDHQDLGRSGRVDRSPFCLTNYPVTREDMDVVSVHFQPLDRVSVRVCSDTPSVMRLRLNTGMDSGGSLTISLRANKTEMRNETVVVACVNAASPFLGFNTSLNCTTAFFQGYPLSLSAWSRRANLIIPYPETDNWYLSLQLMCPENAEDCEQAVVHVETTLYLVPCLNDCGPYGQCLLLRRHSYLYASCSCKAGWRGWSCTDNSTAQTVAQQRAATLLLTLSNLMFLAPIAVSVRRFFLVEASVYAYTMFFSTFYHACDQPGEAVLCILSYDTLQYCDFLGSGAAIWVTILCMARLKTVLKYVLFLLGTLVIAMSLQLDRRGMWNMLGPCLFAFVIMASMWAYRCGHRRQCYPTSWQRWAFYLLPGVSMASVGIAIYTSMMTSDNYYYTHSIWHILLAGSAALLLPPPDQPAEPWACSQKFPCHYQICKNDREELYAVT
- log2 fold change [1]: -0.11
- log2 fold change [2]: 0.008
- log2 fold change [3]: -0.108
- log2 fold change [4]: 0.068
- log2 fold change [5]: -0.037
- log2 fold change [6]: -0.031
- log2 fold change [7]: 0.009
- log2 fold change [8]: 0.082
- log2 fold change [9]: -0.104
- log2 fold change [10]: 0.059
- log2 fold change [11]: -0.099
- log2 fold change [12]: -0.009
- log2 fold change [13]: 0.108
- log2 fold change [14]: -0.042
- log2 fold change [15]: -0.039
- log2 fold change [16]: 0.004
- log2 fold change [17]: 0.02
- log2 fold change [18]: 0.037
- log2 fold change [19]: -0.191

Target: TP53BP1 isoform 2 (UniProt Q12888)
Sequence of UniProt Q12888 (Q12888 whole entry, looked up): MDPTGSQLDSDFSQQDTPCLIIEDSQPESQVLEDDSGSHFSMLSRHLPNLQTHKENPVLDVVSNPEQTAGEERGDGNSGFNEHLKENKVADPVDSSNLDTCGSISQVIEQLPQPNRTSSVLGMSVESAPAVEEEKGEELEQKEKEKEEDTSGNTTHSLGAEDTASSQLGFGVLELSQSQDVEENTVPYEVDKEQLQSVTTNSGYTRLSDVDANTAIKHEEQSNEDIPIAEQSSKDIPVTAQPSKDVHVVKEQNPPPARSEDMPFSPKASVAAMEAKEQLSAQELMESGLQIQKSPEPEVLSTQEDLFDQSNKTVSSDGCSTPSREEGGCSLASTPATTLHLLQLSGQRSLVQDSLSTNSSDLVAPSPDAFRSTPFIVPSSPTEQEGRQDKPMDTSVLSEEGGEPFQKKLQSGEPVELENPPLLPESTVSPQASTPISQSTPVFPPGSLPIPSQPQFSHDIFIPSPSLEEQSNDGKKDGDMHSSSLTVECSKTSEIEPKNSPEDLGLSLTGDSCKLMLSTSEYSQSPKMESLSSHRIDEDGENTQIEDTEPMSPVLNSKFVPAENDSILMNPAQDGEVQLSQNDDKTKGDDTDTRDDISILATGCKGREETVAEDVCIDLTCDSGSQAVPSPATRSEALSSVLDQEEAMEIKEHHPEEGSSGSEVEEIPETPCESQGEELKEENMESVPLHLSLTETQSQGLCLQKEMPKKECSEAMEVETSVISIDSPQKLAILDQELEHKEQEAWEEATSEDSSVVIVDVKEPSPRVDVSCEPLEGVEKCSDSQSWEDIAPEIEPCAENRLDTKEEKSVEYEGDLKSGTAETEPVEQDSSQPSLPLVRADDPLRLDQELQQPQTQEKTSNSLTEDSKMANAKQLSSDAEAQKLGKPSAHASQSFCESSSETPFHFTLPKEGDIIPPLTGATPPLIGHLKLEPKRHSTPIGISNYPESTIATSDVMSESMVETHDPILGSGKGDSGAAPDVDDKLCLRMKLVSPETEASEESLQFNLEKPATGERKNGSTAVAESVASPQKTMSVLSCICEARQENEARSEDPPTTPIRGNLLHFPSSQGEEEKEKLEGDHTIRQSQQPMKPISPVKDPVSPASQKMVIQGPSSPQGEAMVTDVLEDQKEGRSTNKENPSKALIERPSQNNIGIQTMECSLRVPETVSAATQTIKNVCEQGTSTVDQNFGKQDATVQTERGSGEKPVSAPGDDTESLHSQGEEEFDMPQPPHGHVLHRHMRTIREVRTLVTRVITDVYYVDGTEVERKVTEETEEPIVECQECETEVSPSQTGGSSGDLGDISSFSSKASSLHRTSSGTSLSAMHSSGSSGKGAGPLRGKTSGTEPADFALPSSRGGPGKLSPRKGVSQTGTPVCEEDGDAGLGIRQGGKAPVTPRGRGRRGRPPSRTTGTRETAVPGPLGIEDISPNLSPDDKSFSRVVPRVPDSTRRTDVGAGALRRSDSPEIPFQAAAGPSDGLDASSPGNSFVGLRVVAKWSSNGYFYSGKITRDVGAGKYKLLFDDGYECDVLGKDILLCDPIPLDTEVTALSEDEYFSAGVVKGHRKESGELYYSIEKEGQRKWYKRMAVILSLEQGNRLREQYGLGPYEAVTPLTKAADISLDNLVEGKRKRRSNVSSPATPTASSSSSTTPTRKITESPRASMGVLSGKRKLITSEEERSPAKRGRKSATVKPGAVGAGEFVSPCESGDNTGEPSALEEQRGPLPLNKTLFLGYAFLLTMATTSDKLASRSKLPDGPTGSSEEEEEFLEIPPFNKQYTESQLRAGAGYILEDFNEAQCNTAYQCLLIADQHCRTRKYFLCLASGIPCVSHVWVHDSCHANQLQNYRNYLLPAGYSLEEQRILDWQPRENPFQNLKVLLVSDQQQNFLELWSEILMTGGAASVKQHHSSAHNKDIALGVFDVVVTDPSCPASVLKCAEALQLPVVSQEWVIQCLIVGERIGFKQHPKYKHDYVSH
- log2 fold change [1]: -0.024
- log2 fold change [2]: -0.072
- log2 fold change [3]: 0.021
- log2 fold change [20]: 0
- log2 fold change [4]: -0.01
- log2 fold change [5]: 0
- log2 fold change [6]: 0.008
- log2 fold change [7]: -0.018
- log2 fold change [8]: 0.052
- log2 fold change [9]: 0.025
- log2 fold change [10]: 0.01
- log2 fold change [11]: -0.112
- log2 fold change [12]: -0.081
- log2 fold change [13]: 0.116
- log2 fold change [14]: 0.061
- log2 fold change [15]: -0.073
- log2 fold change [16]: 0.025
- log2 fold change [17]: -0.022
- log2 fold change [18]: 0.059
- log2 fold change [19]: 0.036

Target: VDAC1 (UniProt C9JI87)
- log2 fold change [1]: 0.097
- log2 fold change [2]: 0.08
- log2 fold change [3]: -0.334
- log2 fold change [20]: -0.007
- log2 fold change [4]: 0
- log2 fold change [8]: 0.21
- log2 fold change [10]: -0.027
- log2 fold change [11]: 0.034
- log2 fold change [12]: 0.201
- log2 fold change [14]: -0.135
- log2 fold change [16]: -0.247
- log2 fold change [17]: -0.189
- log2 fold change [18]: -0.087

Target: UFM1 (UniProt P61960)
Sequence of UniProt P61960 (P61960 whole entry, looked up): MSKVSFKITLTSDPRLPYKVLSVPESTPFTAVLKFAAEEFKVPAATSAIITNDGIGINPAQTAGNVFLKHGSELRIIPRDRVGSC
- log2 fold change [1]: 0.025
- log2 fold change [2]: -0.13
- log2 fold change [3]: -0.092
- log2 fold change [20]: 0.023
- log2 fold change [4]: -0.026
- log2 fold change [6]: 0.043
- log2 fold change [7]: 0.029
- log2 fold change [8]: -0.062
- log2 fold change [10]: 0.028
- log2 fold change [11]: -0.004
- log2 fold change [12]: -0.262
- log2 fold change [13]: 0.097
- log2 fold change [14]: 0.026
- log2 fold change [15]: -0.066
- log2 fold change [16]: -0.119
- log2 fold change [17]: -0.013
- log2 fold change [18]: 0.029
- log2 fold change [19]: -0.031
